Data from ChEMBL document CHEMBL2218924, “A broad activity screen in support of a chemogenomic map for kinase signalling research and drug discovery” (Biochem J, 2013).

Experiments:
[1] = biological target: T1, Protein kinase C epsilon type (Homo sapiens) (UniProt Q02156); conditions: at 10 µM
T1 sequence (whole entry): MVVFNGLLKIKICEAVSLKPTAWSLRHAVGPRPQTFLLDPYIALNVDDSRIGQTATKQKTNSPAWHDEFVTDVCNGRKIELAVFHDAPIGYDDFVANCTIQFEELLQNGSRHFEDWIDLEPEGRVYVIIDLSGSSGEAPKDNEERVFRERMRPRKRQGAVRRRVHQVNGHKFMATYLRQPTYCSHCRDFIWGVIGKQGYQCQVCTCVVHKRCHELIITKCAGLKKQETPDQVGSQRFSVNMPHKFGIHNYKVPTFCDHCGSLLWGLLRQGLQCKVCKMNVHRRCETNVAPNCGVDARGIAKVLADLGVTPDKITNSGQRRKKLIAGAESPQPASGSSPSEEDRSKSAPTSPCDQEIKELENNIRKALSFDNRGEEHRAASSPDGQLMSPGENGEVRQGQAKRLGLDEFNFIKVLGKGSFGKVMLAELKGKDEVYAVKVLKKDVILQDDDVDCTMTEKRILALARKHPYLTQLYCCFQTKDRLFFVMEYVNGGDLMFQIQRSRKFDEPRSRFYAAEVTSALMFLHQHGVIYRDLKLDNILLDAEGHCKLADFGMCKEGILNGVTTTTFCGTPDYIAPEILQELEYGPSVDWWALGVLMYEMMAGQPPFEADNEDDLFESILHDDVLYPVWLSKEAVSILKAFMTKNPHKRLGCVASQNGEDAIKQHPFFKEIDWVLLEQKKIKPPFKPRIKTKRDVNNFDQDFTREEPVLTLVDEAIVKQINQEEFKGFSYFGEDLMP

[2] = biological target: Protein kinase C delta type (Homo sapiens) (UniProt Q05655); conditions: at 10 µM
Sequence of Protein kinase C delta type (Homo sapiens) (Q05655 whole entry, looked up): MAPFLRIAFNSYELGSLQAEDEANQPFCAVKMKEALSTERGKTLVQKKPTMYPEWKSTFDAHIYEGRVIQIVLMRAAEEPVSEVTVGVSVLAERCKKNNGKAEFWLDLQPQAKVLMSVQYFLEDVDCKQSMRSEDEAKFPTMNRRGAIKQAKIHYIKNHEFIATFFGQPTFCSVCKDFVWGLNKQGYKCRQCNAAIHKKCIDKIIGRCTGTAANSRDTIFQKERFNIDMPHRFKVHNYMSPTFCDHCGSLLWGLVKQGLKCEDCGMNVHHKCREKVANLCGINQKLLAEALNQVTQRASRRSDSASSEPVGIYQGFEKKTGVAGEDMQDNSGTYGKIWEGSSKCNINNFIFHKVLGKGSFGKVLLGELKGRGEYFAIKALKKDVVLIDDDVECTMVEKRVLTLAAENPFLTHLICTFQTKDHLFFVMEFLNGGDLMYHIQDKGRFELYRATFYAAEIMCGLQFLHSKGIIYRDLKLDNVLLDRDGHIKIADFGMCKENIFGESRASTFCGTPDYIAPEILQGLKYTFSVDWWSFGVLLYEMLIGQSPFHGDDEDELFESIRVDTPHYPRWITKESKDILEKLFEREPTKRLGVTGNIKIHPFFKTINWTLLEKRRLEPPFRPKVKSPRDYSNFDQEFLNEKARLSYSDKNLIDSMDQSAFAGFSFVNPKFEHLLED

[3] = biological target: T1, Protein kinase C epsilon type (Homo sapiens); conditions: at 1 µM

| SMILES | residual activity [1] | residual activity [2] | residual activity [3] |
| --- | --- | --- | --- |
| c1cc(-c2cnn3cc(-c4ccc(OCCN5CCCCC5)cc4)cnc23)ccn1 | 103% |  |  |
| C[S+]([O-])c1ccc(-c2nc(-c3ccc(F)cc3)c(-c3ccncc3)[nH]2)cc1 (centres undefined) | 105% | 105% | 125% |
| COc1ccc2c(c[n+](C)c3c4cc5c(cc4ccc23)OCO5)c1OC | 78% |  | 88% |
| CCc1nc(-c2ccc(OC)cc2)[nH]c1-c1ccncc1 | 109% | 105% | 104% |
| CCn1cnc2c(Nc3cccc(Cl)c3)nc(N[C@@H]3CCCC[C@@H]3N)nc21 | 80% | 59% | 100% |
| O=c1[nH]c2ccccc2n1C1CCN(Cc2ccc(-c3nc4cc5[nH]cnc5cc4nc3-c3ccccc3)cc2)CC1 | 100% | 111% | 87% |
| CC(C)[C@H](CO)Nc1nc(Nc2cccc(Cl)c2)c2ncn(C(C)C)c2n1 | 92% |  |  |
| CC(C)(C)c1cc(C=C(C#N)C#N)cc(Br)c1O |  | 97% | 108% |
| O=C1Nc2ccc3ncsc3c2/C1=C/c1c[nH]cn1 | 9% | 5% | 27% |
| COc1ccc2c(c1)/C(=C/c1cnc[nH]1)C(=O)N2 | 80% | 61% |  |
| COc1cc2ncnc(Nc3ccc(OCc4ccccc4)cc3)c2cc1OC | 119% | 106% | 104% |
| O=[N+]([O-])/C=C/c1ccc2c(c1)OCO2 | 81% | 95% | 81% |
| COc1cc(OC)c(/C=C2\C(=O)Nc3ccccc32)c(OC)c1 | 107% |  | 95% |
| COC(=O)[C@@]1(O)C[C@H]2O[C@]1(C)n1c3ccccc3c3c4c(c5c6ccccc6n2c5c31)C(=O)NC4 | 10% | 3% | 51% |
